We go through seven compounds from PubChem BioAssay (Tox21).

Each structure is given as a SMILES string. Values without a mark were called inactive. Records with an inconclusive call do not appear. The source made the active and inactive calls. Unless noted, the call rests on the fitted dose curve.

Test [1] is described as follows: Nuclear factor erythroid 2-related factor 2/antioxidant responsive element (Nrf2/ARE) small molecule agonists: qHTS cell viability counter screen in human keratinocytes (AID 1919968; active means well fitted curve in the direction sought with a large enough effect in the repeat runs; an effect the other way counts as inactive or inconclusive; further: nearly all actives have a fitted effect of over 55% in size). In short, it runs like this:
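KeratinoSens HaCaT cells, 1,500/well, preincubated 5 h, then exposed to compounds in DMSO for 23 h at 37 C/5% CO2. Viability read as CellTiter-Fluor fluorescence after 1 h, in the same wells as the ARE-luciferase read.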

A short description of test [2]: Nuclear factor erythroid 2-related factor 2/antioxidant responsive element (Nrf2/ARE) small molecule agonists: luciferase reporter gene qHTS assay in human keratinocytes (AID 1919969). Further: nearly all actives have a fitted effect of over 35% in size. In general terms: A reporter such as luciferase makes a cellular process visible.
Test [3] deals with Gonadotropin-releasing hormone receptor (Homo sapiens) (UniProt P30968). Briefly: Human gonadotropin-releasing hormone receptor (GnRHR) small molecule agonists, calcium flux assay in GnRHR-HEK293 cells (AID 1920063). Further: nearly all actives have a fitted effect of over 35% in size. The method in brief: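 HEK293 cells stably expressing human GnRHR were dye-loaded for 1 h at 37 C. Compound was added in agonist mode and fluorescence (Ex/Em 480/540) recorded kinetically for 3 min. Fifteen concentrations, triplicates.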
(In general: A change in cytosolic calcium serves as a functional read-out for many receptors and channels.)

Test [4] has as its target KiSS-1 receptor (Homo sapiens) (UniProt Q969F8). Briefly: Human kisspeptin (KISS1R) small molecule agonists, calcium flux assay in KISS1R-HEK293 cells (AID 1920064; active means well fitted curve in the direction sought with a large enough effect in the repeat runs; an effect the other way counts as inactive or inconclusive). The method in brief: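 HEK293 cells stably expressing human KISS1R were loaded with calcium dye for 1 h at 37 C, then given compound; fluorescence (Ex/Em 480/540) was read kinetically for 3 min. Fifteen concentrations, triplicate.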

A short description of test [5]: G protein-coupled receptor (GPCR) small molecule agonists, calcium flux assay: HEK293 wild type cell line counter screen (AID 1920065). The method in brief:
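Wild-type HEK293 cells plated 18 h, loaded with calcium dye 1 h at 37 C, then compounds added in agonist mode (ATP as positive control). Kinetic fluorescence Ex/Em 480/540 recorded 3 min at 1 sec intervals; 15 concentrations, triplicate.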

Test [6] in a line: p53 small molecule agonists, cell-based qHTS assay with human liver microsomes (AID 1963577). The method in brief:
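p53RE-bla reporter cells were pre-incubated 5 h at 37 C, then treated with compounds plus human liver microsomes (0.5 mg/mL final) and NADPH (0.5 mg/mL final) for 16 h at 37 C. Beta-lactamase activity was read by LiveBLAzer fluorescence after 2 h at room temperature.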

Test [7] in a line: p53 small molecule agonists, cell-based qHTS assay with rat liver microsomes (AID 1963578). In short, it runs like this:
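p53RE-bla cells were exposed to compounds together with rat liver microsomes (0.5 mg/mL final) and NADPH (0.5 mg/mL final) for 16 h at 37 C, then read by LiveBLAzer beta-lactamase fluorescence after 2 h at room temperature.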

Test [8] is described as follows: p53 small molecule agonists, cell-based qHTS assay with rat liver microsomes: qHTS cell viability counter screen (AID 1963580). Further: nearly all actives have a fitted effect of over 45% in size. The method in brief: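 Viability is assessed in parallel with the p53 reporter read: HCT-116 p53RE-bla cells receive compounds plus rat microsomes and NADPH (0.5 mg/mL final apiece), incubate 16 h at 37 C, and then CellTiter-Glo luminescence is recorded.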
(In general: In qHTS, concentration-response curves come from the screen itself.)

The nature of test [9]: p53 small molecule agonists, cell-based qHTS assay: qHTS cell viability counter screen (AID 1963581). Further: nearly all actives have a fitted effect of over 45% in size. The method in brief:
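p53RE-bla HCT-116 cells, compounds added 5 h after plating and incubated 16 h at 37 C. Cytotoxicity measured in the same wells as intracellular ATP by CellTiter-Glo luminescence after 30 min at room temperature.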

The target in test [10] is 5-hydroxytryptamine receptor 2A (Homo sapiens) (UniProt P28223). Description: 5-hydroxytryptamine receptor 2A (HTR2A) small molecule antagonists, cell-based qHTS assay (AID 1963586). Further: nearly all actives have a fitted effect of over 45% in size. Further: potency means the concentration at half of the fitted maximal effect. The method in brief: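 Antagonist-mode intracellular calcium assay: DOI (4 nM) added after 5 min compound pre-incubation at room temperature to dye-loaded HTR2A-CHO cells. Fluorescence followed for 3 min, sampled every second.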

Test [11] has the same target. Briefly: 5-hydroxytryptamine receptor 2A (HTR2A) small molecule agonists, cell-based qHTS assay (AID 1963587). Further: nearly all actives have a fitted effect of over 30% in size. Further: potency means the concentration at half of the fitted maximal effect. The method in brief: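 CHO cells stably expressing human HTR2A, plated 18 h, loaded with calcium dye 1 h at 37 C. Agonist mode: compounds added and intracellular calcium fluorescence recorded kinetically for 2 min at 1 sec intervals.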
In test [12] the target is Muscarinic acetylcholine receptor M1 (Homo sapiens) (UniProt P11229). Description: Cholinergic receptor muscarinic 1 (CHRM1) small molecule agonists, cell-based qHTS assay (AID 1963589). Further: nearly all actives have a fitted effect of over 35% in size. In short, it runs like this: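 CHO cells stably expressing human CHRM1 were loaded with calcium dye for 1 h at 37 C, then compound was added in agonist mode. Intracellular calcium fluorescence was followed kinetically at 1 s intervals. Fifteen concentrations were tested in three independent runs.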

The nature of test [13]: cAMP Responsive Elements (CRE) small molecule agonists, cell-based qHTS assay (AID 1963590). The method in brief:
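CRE-bla HEK 293T cells, 2,000/well in DMEM with 10% dialyzed FBS and 25 mM HEPES, pre-incubated 18 h at 37 C, then exposed to compound 3 h at 37 C. Beta-lactamase reporter read with LiveBLAzer B/G FRET substrate after 2 h at room temperature.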

Test [14] in a line: cAMP Responsive Elements (CRE) small molecule antagonists, cell-based qHTS assay (AID 1963591; active means well fitted inhibition curve with a large enough effect in the signal ratio in the repeat runs, not every such curve was filed as active; the % refers to the signal ratio). The method in brief: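 CRE-bla HEK293T cells plated 18 h, then given compound plus NKH477 at 0.25 uM final for 3 h at 37C. Beta-lactamase reporter read with LiveBLAzer B/G FRET substrate after 2 h at room temperature.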
For test [15], the target named is Beta-2 adrenergic receptor (Homo sapiens) (UniProt P07550). Description: Adrenergic beta2 receptor (ADRB2) small molecule antagonists, cell-based qHTS assay (AID 1963592). Further: series mostly up to about 92 µM; nearly all actives have a fitted effect of over 50% in size. The method in brief: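 Cells (CHO, stable ADRB2 overexpression) incubated 18-20hr at 37C; compounds added from DMSO; agonist mix (1nM isoproterenol, 100uM IBMX, 25uM Ro-20-1724) added; 0.5hr RT; d2-cAMP and anti-cAMP-cryptate added; 1hr RT; 665/615 nm read.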

In test [16] the target is D(2) dopamine receptor (Homo sapiens) (UniProt P14416). Briefly: Dopamine D2 receptor (DRD2) small molecule agonists, cell-based qHTS assay (AID 1963594). Further: nearly all actives have a fitted effect of over 35% in size. In short, it runs like this:
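HEK293 cells stably expressing human DRD2, pre-treated with PDE inhibitor Ro20-1724 (0.1 mM final) and compound 10 min at room temperature, then stimulated with NKH477 (200nM […]) for 30 min. cAMP read by HTRF (665/620 nm).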

Test [17] is described as follows: p53 small molecule agonists, cell-based qHTS assay (AID 1963582; active means well fitted activation curve with a large enough effect in the signal ratio in the repeat runs, not every such curve was filed as active; the % refers to the signal ratio). In short, it runs like this: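 p53RE-bla reporter cells, compounds added in DMSO after 5 h plating, incubated 16 h at 37 C. Beta-lactamase read via 2 h room-temperature LiveBLAzer B/G FRET substrate, fluorescence intensity.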
Test [18] addresses Muscarinic acetylcholine receptor M1 (Homo sapiens) (UniProt P11229). Briefly: Cholinergic receptor muscarinic 1 (CHRM1) small molecule antagonists, cell-based qHTS assay (AID 1963588). Further: nearly all actives have a fitted effect of over 40% in size. Further: potency means the concentration at half of the fitted maximal effect. In short, it runs like this: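 CHRM1-CHO calcium-flux assay, antagonist mode. Cells were seeded 18 h, dye-loaded 1 h at 37 C and given compound for 5 min at RT, then acetylcholine was added at 50nM. FDSS fluorescence was read 3 min; 15 concentrations, three runs.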

The target of test [19] is Beta-2 adrenergic receptor (Homo sapiens) (UniProt P07550). Description: Adrenergic beta2 receptor (ADRB2) small molecule agonists, cell-based qHTS assay (AID 1963593).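 Further: CHO cells stably overexpressing human ADRB2.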 In short, it runs like this:
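CHO cells stably over-expressing ADRB2 were plated overnight at 37C, then dosed with compounds plus a stimulation mix containing 100uM IBMX and 25uM Ro-20-1724 for 0.5hr at room temperature. cAMP was measured by HTRF competition, 1hr.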

Test [20] has as its target D(2) dopamine receptor (Homo sapiens) (UniProt P14416). Briefly: Dopamine D2 receptor (DRD2) small molecule antagonists, cell-based qHTS assay (AID 1963595; active means well fitted inhibition curve with a large enough effect in the signal ratio in the repeat runs, with a control signal flat; the % refers to the signal ratio). In short, it runs like this:
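HTRF cAMP read-out at 665 and 620 nm emission (340 nm excitation). Antagonist mode: compounds were tested against 12 nM quinpirole in DRD2-HEK293 cells, with 200 nM NKH477 raising cAMP and 0.1 mM Ro20-1724 blocking its breakdown.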
On the % scale 0 is the no-effect control and ±100 the full control effect.

Chain of 5-hydroxytryptamine receptor 2A (Homo sapiens) (P28223 whole entry, looked up): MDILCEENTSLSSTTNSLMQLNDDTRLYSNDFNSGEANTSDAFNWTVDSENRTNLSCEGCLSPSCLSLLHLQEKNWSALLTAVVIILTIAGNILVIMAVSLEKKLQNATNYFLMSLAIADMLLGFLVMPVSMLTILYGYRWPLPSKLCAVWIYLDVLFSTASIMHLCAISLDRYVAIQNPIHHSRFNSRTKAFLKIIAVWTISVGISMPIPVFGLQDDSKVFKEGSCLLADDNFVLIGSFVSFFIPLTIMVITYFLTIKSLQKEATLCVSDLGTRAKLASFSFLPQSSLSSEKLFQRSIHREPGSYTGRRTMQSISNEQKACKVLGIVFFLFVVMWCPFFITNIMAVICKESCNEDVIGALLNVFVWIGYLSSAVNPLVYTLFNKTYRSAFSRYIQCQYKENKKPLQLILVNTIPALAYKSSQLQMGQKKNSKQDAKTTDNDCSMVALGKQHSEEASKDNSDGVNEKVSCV
Chain of Muscarinic acetylcholine receptor M1 (Homo sapiens) (P11229 whole entry, looked up): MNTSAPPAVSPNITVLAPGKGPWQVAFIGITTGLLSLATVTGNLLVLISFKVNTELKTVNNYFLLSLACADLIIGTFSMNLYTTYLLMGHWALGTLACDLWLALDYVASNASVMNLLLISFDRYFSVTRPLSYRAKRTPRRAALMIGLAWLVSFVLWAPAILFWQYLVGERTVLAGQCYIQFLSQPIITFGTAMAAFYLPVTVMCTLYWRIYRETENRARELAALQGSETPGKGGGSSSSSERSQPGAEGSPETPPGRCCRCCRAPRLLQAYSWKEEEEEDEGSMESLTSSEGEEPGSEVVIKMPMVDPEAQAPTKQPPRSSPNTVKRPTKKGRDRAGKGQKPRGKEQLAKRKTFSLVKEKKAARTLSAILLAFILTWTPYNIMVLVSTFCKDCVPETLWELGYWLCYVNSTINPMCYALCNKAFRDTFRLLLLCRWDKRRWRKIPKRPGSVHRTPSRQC
Chain of Beta-2 adrenergic receptor (Homo sapiens) (P07550 whole entry, looked up): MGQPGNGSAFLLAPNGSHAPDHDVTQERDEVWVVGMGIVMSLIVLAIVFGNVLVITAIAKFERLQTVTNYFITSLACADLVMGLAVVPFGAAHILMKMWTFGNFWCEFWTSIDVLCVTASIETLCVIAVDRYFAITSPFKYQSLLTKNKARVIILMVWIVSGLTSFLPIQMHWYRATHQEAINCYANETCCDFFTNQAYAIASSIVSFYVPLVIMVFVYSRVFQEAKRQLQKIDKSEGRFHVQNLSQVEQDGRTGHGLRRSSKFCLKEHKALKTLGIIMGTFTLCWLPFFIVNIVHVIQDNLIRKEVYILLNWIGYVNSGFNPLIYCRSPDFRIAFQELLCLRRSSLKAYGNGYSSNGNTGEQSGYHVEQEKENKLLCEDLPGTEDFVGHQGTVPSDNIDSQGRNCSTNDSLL
Chain of D(2) dopamine receptor (Homo sapiens) (P14416 whole entry, looked up): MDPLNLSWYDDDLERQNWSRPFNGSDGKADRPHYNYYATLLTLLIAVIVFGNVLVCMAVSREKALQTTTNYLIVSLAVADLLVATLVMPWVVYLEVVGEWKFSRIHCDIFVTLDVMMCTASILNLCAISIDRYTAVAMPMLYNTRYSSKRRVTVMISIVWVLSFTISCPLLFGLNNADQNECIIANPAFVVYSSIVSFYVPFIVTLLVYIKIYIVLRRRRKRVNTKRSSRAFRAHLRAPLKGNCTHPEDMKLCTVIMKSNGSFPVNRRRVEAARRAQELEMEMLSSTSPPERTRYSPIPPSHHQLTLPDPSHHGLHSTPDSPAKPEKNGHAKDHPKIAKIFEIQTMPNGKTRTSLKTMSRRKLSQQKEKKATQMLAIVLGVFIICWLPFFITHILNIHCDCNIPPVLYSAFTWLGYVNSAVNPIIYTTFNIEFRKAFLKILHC
Chain of KiSS-1 receptor (Homo sapiens) (Q969F8 whole entry, looked up): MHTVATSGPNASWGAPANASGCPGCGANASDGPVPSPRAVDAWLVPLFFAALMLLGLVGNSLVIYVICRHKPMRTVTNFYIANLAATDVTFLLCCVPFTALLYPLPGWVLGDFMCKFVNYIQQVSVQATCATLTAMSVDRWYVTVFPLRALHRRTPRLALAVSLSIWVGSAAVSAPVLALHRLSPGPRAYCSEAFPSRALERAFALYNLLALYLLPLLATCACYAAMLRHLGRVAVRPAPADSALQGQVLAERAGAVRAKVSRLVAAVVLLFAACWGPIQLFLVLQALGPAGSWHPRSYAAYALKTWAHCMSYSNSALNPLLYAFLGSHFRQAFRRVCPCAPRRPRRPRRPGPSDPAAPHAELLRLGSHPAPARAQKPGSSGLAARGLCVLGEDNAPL
Chain of Gonadotropin-releasing hormone receptor (Homo sapiens) (P30968 whole entry, looked up): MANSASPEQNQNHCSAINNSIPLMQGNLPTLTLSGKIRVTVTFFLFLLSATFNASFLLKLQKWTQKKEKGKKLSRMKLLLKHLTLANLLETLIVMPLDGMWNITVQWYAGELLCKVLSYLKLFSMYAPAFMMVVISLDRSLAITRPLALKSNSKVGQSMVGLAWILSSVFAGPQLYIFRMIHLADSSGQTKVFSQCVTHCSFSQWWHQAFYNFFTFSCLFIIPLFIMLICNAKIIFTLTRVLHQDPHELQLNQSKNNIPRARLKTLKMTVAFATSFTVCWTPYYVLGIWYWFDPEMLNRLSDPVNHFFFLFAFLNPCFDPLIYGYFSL

On to `CCCCCCC`, for which the Potency entry in test [1], in test [2], in test [3], in test [6], in [7] and in [8] was “inactive” in each case. Besides, the Potency entry in test [9], in test [10], in [11], in [12], in test [13] and in test [14] was “inactive” each time. The Potency entry in [15] and in test [16] was “inactive” in each case. For the same compound, the outcome in test [4] and in test [5] was inactive.
Regarding `O=C(OC1C[C@H]2CC[C@@H](C1)[N+]21CCCC1)C(O)(c1ccccc1)c1ccccc1` (stereo partly drawn), the Potency result in [1], in [2], in test [3], in [6], in test [7] and in test [8] was “inactive” each time. For the same compound, the Potency result in [9], in [17], in test [11], in test [12], in [13] and in test [14] was “inactive” in each case. In addition, the Potency result in test [15], in test [19], in test [16] and in [20] was “inactive” throughout. The result in test [4] and in test [5] was inactive. Besides, the Potency in [18] was 0.0015 µM (active).
Regarding `CC[C@@]1(O)C(=O)OCc2c1cc1n(c2=O)Cc2c-1nc1ccccc1c2/C=N/OC(C)(C)C`, the Potency entry in test [1], in test [2], in [3], in test [6], in test [7] and in test [8] was “inactive” each time. Also, the Potency result in test [9], in [11], in test [12], in test [15] and in [20] was “inactive” each time. Moreover, the result in test [4] and in test [5] was inactive. Besides, the results for the Potency in test [10] and in test [18] were 5.79 µM (active) and 20.5 µM (active), respectively.
As to `CCOC(=O)c1cnc2c(cnn2CC)c1NN=C(C)C`, the Potency entry in test [1], in [2], in test [3], in test [6], in [7] and in [8] was “inactive” in each case. Besides, the Potency result in test [9], in test [11], in test [18], in test [12], in test [13] and in test [15] was “inactive” in each case. The Potency entry in test [16] and in test [20] was “inactive” each time. In addition, the result in test [4] and in test [5] was inactive.
As for `CCOC(=O)C(=O)OCC`, the Potency entry in [1], in test [2], in test [3], in test [6], in test [7] and in test [8] was “inactive” throughout. The Potency entry in test [17], in test [10], in test [11], in test [18], in [12] and in test [13] was “inactive” throughout. Also, the Potency result in test [14], in [19], in [16] and in test [20] was “inactive” throughout. The result in test [4] and in test [5] was inactive.
On to `CC(C)Cn1cnc2c(N)nc3ccccc3c21`, for which the activity change, negative = cytotoxicity in [1] is -5.63% [at 19 µM]; in [8], -0.545% [at 13.5 µM]. In addition, in test [2], the activity, positive = activation is 7.96% [at 19 µM]. In test [3], the activity change was -1.43% [at 11.8 µM, hits give high values]. In addition, the activation in [4] was 1.32% [at 15.8 µM]; in test [5] it was -0.0034% [at 11.8 µM]; in test [6], 13.5% [at 13.5 µM]; in test [7], -0.62% [at 13.6 µM]; in test [13] it was 3.84% [at 19 µM]. The results for the activity change, negative = inhibition in test [14] and in test [15] were 2.85% [at 18.9 µM] and -12.1% [at 19 µM], respectively.
For the compound `Cc1ccc2c(c1)c1c3n2CCNC3CCC1` (stereo not drawn), the Potency result in test [1], in [2], in [3], in test [6], in test [7] and in [8] was “inactive” each time. Moreover, the Potency entry in [17], in test [18], in [12], in [13], in test [14] and in [15] was “inactive” in each case. Moreover, the Potency result in [16] and in test [20] was “inactive” each time. Further, the result in test [4] and in test [5] was inactive. Besides, the figures for the Potency in test [10] and in test [11] were 18.3 µM (active) and 9.52 µM (active), respectively.
